# Experimental data taken from the supplement of paper PMC9135407.
# Counter-ions that a name gives are not always drawn. The campaign covered roughly 5,800 compounds. About 620 (11%) showed activity. This excerpt belongs to a sample that is enriched for actives. Unmarked numbers belong to inactive results.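 Rule for the calls: active = score above a cut-off or among the top three wells of a plate; in these data no inactive exceeds 0.85.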
# System: primary human hepatic stellate cells (donor 1)
# Experiment: scaled lipid accumulation score (0 = DMSO-like, 1 = nortriptyline-like); higher = stronger HSC inactivation (lipid re-accumulation), active = hit call of the paper
# Details: 48 h
# [1] = library stock concentration: 2 mM
# [2] = library stock concentration: 3.33 mM
# [3] = library stock concentration: 1 mM
# [4] = library stock concentration: 10 mM
# [5] = library stock concentration: 80 uM
# [6] = library stock concentration: 400 uM
compound,measurement,setting,value
C[C@@H](O)[C@@H]1NC(=O)[C@H](CCCCN)NC(=O)[C@@H](Cc2c[nH]c3ccccc23)NC(=O)[C@H](Cc2ccccc2)NC(=O)[C@@H](NC(=O)[C@H](N)Cc2ccccc2)CSSC[C@@H](C(=O)N[C@H](CO)[C@@H](C)O)NC1=O [Octreotide],scaled lipid accumulation score,[1],0.006
CC(=O)O/N=C1/C(c2c(O)[nH]c3cc(Br)ccc23)=Nc2ccccc21 [GSK-3 Inhibitor X],scaled lipid accumulation score,[2],≤ 0
O=C1C[C@@H]2[C@@H](CC[C@@H](O)CCc3ccccc3)[C@H](O)C[C@@H]2O1 [Latanoprost Lactone Diol],scaled lipid accumulation score,[3],0.003
O=C(CCCCCCCCCCCCC1CCCC1)Nc1ccc(S(=O)(=O)c2ccc(NC(=O)CCCCCCCCCCCCC3CCCC3)cc2)cc1 [Chaulmosulfone],scaled lipid accumulation score,[4],≤ -0.027
COc1cc2c(Oc3ccc4[nH]c(C)cc4c3F)ncnc2cc1OCCCN1CCCC1 [Cediranib (AZD2171)] [listing 1 of 2 here],scaled lipid accumulation score,[4],0.678
Cc1cc2c(F)c(Oc3ncnn4cc(OC[C@@H](C)OC(=O)[C@H](C)N)c(C)c34)ccc2[nH]1,scaled lipid accumulation score,[2],≤ 0
same,scaled lipid accumulation score,[4],≤ 0
Cc1cc2c(F)c(Oc3ncnn4cc(OC[C@@H](C)O)c(C)c34)ccc2[nH]1 [Brivanib],scaled lipid accumulation score,[5],≤ -0.009
same,scaled lipid accumulation score,[6],≤ -0.009
same,scaled lipid accumulation score,[1],≤ -0.009
same,scaled lipid accumulation score,[4],≤ -0.009
COc1cc2c(Oc3ccc4[nH]c(C)cc4c3F)ncnc2cc1OCCCN1CCCC1 [Cediranib] [listing 1 of 2 here],scaled lipid accumulation score,[1],1.06 (active)
COc1cc2c(Oc3ccc4[nH]c(C)cc4c3F)ncnc2cc1OCCCN1CCCC1 [Cediranib (AZD2171)] [listing 2 of 2 here],scaled lipid accumulation score,[2],1.1 (active)
COc1cc2c(Oc3ccc4[nH]c(C)cc4c3F)ncnc2cc1OCCCN1CCCC1 [Cediranib] [listing 2 of 2 here],scaled lipid accumulation score,[5],0.077
same,scaled lipid accumulation score,[6],0.464
same,scaled lipid accumulation score,[4],0.693
Cc1cc2c(F)c(Oc3ncnn4cc(OC[C@@H](C)O)c(C)c34)ccc2[nH]1,scaled lipid accumulation score,[2],0.023
same,scaled lipid accumulation score,[4],≤ 0
CCCCCCCC/C=C\CCCCCC(=O)O [cis-7-Hexadecenoic Acid],scaled lipid accumulation score,[3],≤ 0
COC(=O)C(C)(N)Cc1ccc(O)cc1 (racemic) [alpha-Methyl-DL-tyrosine methyl ester hydrochloride],scaled lipid accumulation score,[4],≤ -0.019
CN1CCC(CNc2ccc3ncc(-c4cccc(OC(F)(F)F)c4)n3n2)CC1 [SGI-1776 free base],scaled lipid accumulation score,[2],0.774
same,scaled lipid accumulation score,[4],0.181
CN1CCC(CNc2ccc3ncc(-c4cccc(OC(F)(F)F)c4)n3n2)CC1 [listing 1 of 2 here],scaled lipid accumulation score,[5],0.117
same,scaled lipid accumulation score,[6],0.23
same,scaled lipid accumulation score,[4],0.47
CN1CCC(CNc2ccc3ncc(-c4cccc(OC(F)(F)F)c4)n3n2)CC1 [listing 2 of 2 here],scaled lipid accumulation score,[1],1.4 (active)
CCCCC/C=C\C/C=C\C/C=C\C/C=C\CCCC(=O)NC[C@]1(C)CCC[C@]2(C)c3ccc(C(C)C)cc3CC[C@@H]12 [Arachidonic Acid Leelamide],scaled lipid accumulation score,[3],0.002
CCCCCCCCCCCCCCCC(=O)NC(CO)CO [Palmitoyl Serinol],scaled lipid accumulation score,[3],0.026
O=C(Nc1ccncc1)Nc1c(Cl)cc(Cl)cc1Cl [Rho Kinase Inhibitor II],scaled lipid accumulation score,[2],≤ 0
Cc1cc(/C=C/C#N)cc(C)c1Nc1ccnc(Nc2ccc(C#N)cc2)n1 [Rilpivirine],scaled lipid accumulation score,[2],≤ -0.009
same,scaled lipid accumulation score,[4],≤ 0
Cc1cc(C)c(Nc2ccnc(Nc3ccc(C#N)cc3)n2)c(C)c1 [Dapivirine (TMC120)] [listing 1 of 2 here],scaled lipid accumulation score,[4],1.08 (active)
Cc1cc(C)c(Nc2ccnc(Nc3ccc(C#N)cc3)n2)c(C)c1 [Dapivirine (TMC120)] [listing 2 of 2 here],scaled lipid accumulation score,[2],0.243
Cc1ccccc1-c1cccc(N2CCC(N3CCN(C)C(C)C3)CC2)c1 (stereo not given),scaled lipid accumulation score,[4],1.05 (active)
O=C(O)CCC/C=C\C[C@@H]1[C@@H](/C=C/[C@H](O)CCc2ccccc2)[C@H](O)C[C@@H]1O [15(R)-17-phenyl trinor Prostaglandin F2.alpha.],scaled lipid accumulation score,[3],≤ 0
CN(Cc1ccccc1)C(=O)[C@H](Cc1ccc2ccccc2c1)NC(=O)[C@@H]1CCCN1C(=O)Nc1ccccc1[N+](=O)[O-],scaled lipid accumulation score,[4],0.005
CNC(=O)[C@@H](Cc1ccccc1)N(C)C(=O)[C@@H](Cc1ccc2ccccc2c1)N(C)C(=O)/C=C/CC(C)(C)N.CNC(=O)[C@@H](Cc1ccccc1)N(C)C(=O)[C@@H](Cc1ccc2ccccc2c1)N(C)C(=O)/C=C/CC(C)(C)N.O=C(O)/C=C/C(=O)O [Tabimorelin],scaled lipid accumulation score,[4],1.3 (active)
CN(Cc1ccccc1)C(=O)[C@H](Cc1ccc2ccccc2c1)NC(=O)[C@@H]1C[C@@H](O)CN1C(=O)c1cn(C)c2ccccc12,scaled lipid accumulation score,[4],0.019
CCCCCCCCCCCCC/C=C/[C@@H](O)[C@H](CO)NC(=O)CCCCCCCCCCCCCCC [C16 Ceramide],scaled lipid accumulation score,[3],≤ -0.021
C[n+]1cc2c3c(ccc2c2ccc4cc5c(cc4c21)OCO5)OCO3 [Sanguinarine sulfate],scaled lipid accumulation score,library stock concentration: 4.7 mM,0.693
same,scaled lipid accumulation score,[4],0.287
C[n+]1cc2c3c(ccc2c2ccc4cc5c(cc4c21)OCO5)OCO3 [Sanguinarine],scaled lipid accumulation score,,0.869 (active)
C[n+]1cc2c3c(ccc2c2ccc4cc5c(cc4c21)OCO5)OCO3 [Sanguinarine chloride],scaled lipid accumulation score,[4],0.196
COc1ccc2cc3[n+](cc2c1OC)CCc1cc2c(cc1-3)OCO2 [Berberine chloride],scaled lipid accumulation score,,≤ 0
same,scaled lipid accumulation score,[4],≤ 0
